Records with an inconclusive call do not appear. Calls of active or inactive are those of the source. How the source made its calls, unless noted: active means hit-call score of the fitted dose curve at least 0.9, where 1 is the maximum; inactive means score below 0.9.
Assays:
[1] = test system: Brachyury (BRA) Protein Expression, Deisenroth Lab, TBXT (gene 6862); experiment: CCTE_Deisenroth_DEVTOX-GLR_legacy_Bra: (Legacy) CCTE's DevTox GLR-Endo Assay Evaluation of Brachyury (BRA) Protein Expression, Deisenroth Lab (AID 2284329)
Method in brief: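 RUES2-GLR human pluripotent cells are differentiated for 48 h and receive two chemical exposures 24 h apart, at 10 concentrations from 1 nM to 200 uM. Cells are fixed, nuclei stained and imaged. Bra+ cells are those with mean Bra intensity over 5x BMAD above the pluripotent control median, expressed as a percentage of cell count, after subtracting the 0.2% DMSO control median.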

[2] = CCTE_Deisenroth_DEVTOX-GLR_legacy_CellCount: (Legacy) Viability Assessment in CCTE's DevTox GLR-Endo Assay, Deisenroth Lab (AID 2284331); conditions: actives raise or lower the signal
Method in brief: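 Human pluripotent RUES2-GLR cells differentiated 48 h with two 24-h-interval exposures, 10-point 1 nM–200 uM series, 0.2% DMSO. Fixed nuclei counted by high-content imaging (5 fields/well); bidirectional fit vs DMSO, n≥4.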

[3] = test system: SRY-box transcription factor 17 (SOX17) Protein Expression, Deisenroth Lab, SOX17 (gene 64321); experiment: CCTE_Deisenroth_DEVTOX-GLR_legacy_Sox17: (Legacy) CCTE's DevTox GLR-Endo Assay Evaluation of SRY-box transcription factor 17 (SOX17) Protein Expression, Deisenroth Lab (AID 2284341); conditions: actives raise or lower the signal
Method in brief: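 RUES2-GLR human pluripotent cells differentiated toward endoderm for 48 h, dosed twice at 24 h intervals (1 nM–200 uM, 10 points). Imaging gives % SOX17+ cells (intensity >5x BMAD above pluripotent control median); bidirectional fit versus 0.2% DMSO.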

[4] = test system: SRY-box transcription factor 2 (SOX2) Protein Expression, Deisenroth Lab, SOX2 (gene 6657); experiment: CCTE_Deisenroth_DEVTOX-GLR_legacy_Sox2: (Legacy) CCTE's DevTox GLR-Endo Assay Evaluation of SRY-box transcription factor 2 (SOX2) Protein Expression, Deisenroth Lab (AID 2284346)
Method in brief: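 RUES2-GLR human pluripotent cells were differentiated for 48 h with two chemical doses 24 h apart, over 1 nM-200 uM. Sox2+ cells were those above 5x BMAD of the endoderm-control median; percent Sox2+ minus the 0.2% DMSO median was used, from n=4 replicates.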

[5] = test system: SRY-box transcription factor 2 (SOX2) Protein Expression, Deisenroth Lab, SOX2 (gene 6657); experiment: CCTE_Deisenroth_DEVTOX-GLR_Endo_SOX2: CCTE's DevTox GLR-Endo Assay Evaluation of SRY-box transcription factor 2 (SOX2) Protein Expression, Deisenroth Lab (AID 2284412; active means hit-call score of the fitted dose curve at least 0.9, where 1 is the maximum)
Method in brief: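 RUES2-GLR human pluripotent cells were seeded 24 h, then differentiated 48 h with two chemical exposures 24 h apart. Cells were fixed, nuclei stained and imaged by high-content microscopy. Endpoint is %SOX2+ cells over cell count, minus 0.2% DMSO control; 10-point series 1 nM–200 uM.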

[6] = test system: SRY-box transcription factor 17 (SOX17) Protein Expression, Deisenroth Lab, SOX17 (gene 64321); experiment: CCTE_Deisenroth_DEVTOX-GLR_Endo_SOX17: CCTE's DevTox GLR-Endo Assay Evaluation of SRY-box transcription factor 17 (SOX17) Protein Expression, Deisenroth Lab (AID 2284413)
Method in brief: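 RUES2-GLR human pluripotent cells were differentiated toward endoderm for 48 h and received two compound doses 24 h apart (1 nM - 200 uM, 10 points). High-content imaging of fixed cells gave the percent SOX17+ cells per cell count, expressed as percent change versus 0.2% DMSO.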

[7] = test system: Brachyury (BRA) Protein Expression, TBXT (gene 6862); experiment: CCTE_Deisenroth_DEVTOX-GLR_Endo_BRA: CCTE's DevTox GLR-Endo Assay Evaluation of Brachyury (BRA) Protein Expression, Deisenroth Lab (AID 2284417)
Method in brief: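 RUES2-GLR pluripotent cells differentiated 48 h with two chemical exposures 24 h apart, 10-point range 1 nM - 200 uM. Percentage of BRA+ cells per total count by high-content imaging, minus 0.2% DMSO control.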

[8] = CCTE_Deisenroth_DEVTOX-GLR_Endo_CellCount: Viability Assessment in CCTE's DevTox GLR-Endo Assay, Deisenroth Lab (AID 2284420)
Method in brief: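 RUES2-GLR human pluripotent cells seeded 24 h, then differentiated 48 h with two chemical exposures at 24 h intervals (10-point, 1 nM - 200 uM). Fixed, nuclear-stained, imaged; nuclei counts give % change in cell count versus 0.2% DMSO.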

[9] = test system: SRY-box transcription factor 2 (SOX2) Protein Expression, Deisenroth Lab, SOX2 (gene 6657); experiment: CCTE_Deisenroth_DEVTOX-GLR_Pluri_SOX2: CCTE's DevTox GLR-Pluri Assay Evaluation of SRY-box transcription factor 2 (SOX2) Protein Expression, Deisenroth Lab (AID 2284428)
Method in brief: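 Human pluripotent RUES2-GLR cells were seeded 24 h, then differentiated 48 h in defined media with two chemical doses at 24-h intervals (10-point, 1 nM–200 uM). Nuclear-stained cells were imaged; SOX2+ cells/cell count gave percent change versus 0.2% DMSO control.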

[10] = test system: Brachyury (BRA) Protein Expression, Deisenroth Lab, TBXT (gene 6862); experiment: CCTE_Deisenroth_DEVTOX-GLR_Pluri_BRA: CCTE's DevTox GLR-Pluri Assay Evaluation of Brachyury (BRA) Protein Expression, Deisenroth Lab (AID 2284429; active means hit-call score of the fitted dose curve at least 0.9, where 1 is the maximum)
Method in brief: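 RUES2-GLR human pluripotent cells differentiated 48 hours with two chemical exposures 24 hours apart, 10-point series 1 nM–200 uM. Fixed, nuclear-stained, imaged; endpoint is percent BRA+ cells minus 0.2% DMSO control.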

[11] = CCTE_Deisenroth_DEVTOX-GLR_Pluri_CellCount: Viability Assessment in CCTE's DevTox GLR-Pluri Assay Evaluation of Total Cell Counts, Deisenroth Lab (AID 2284430)
Method in brief: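 RUES2-GLR human pluripotent cells, seeded 24 h, then differentiated 48 h with two chemical exposures 24 h apart; 10-point series 1 nM - 200 uM. Fixed, nuclear-stained, imaged (5 fields/well); nuclei count as % change vs 0.2% DMSO.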

Measured: AC50

Oc1cc(O)c2c(c1)O[C@H](c1ccc(O)c(O)c1)[C@@H](O)C2
active: [2] 167 µM | [3] 144 µM | [6] 146 µM | [7] 0.000133 µM | [8] 167 µM | [9] 5.13 µM | [10] 157 µM
inactive: [1] | [4] | [5] | [11]
